Article PMC4336329 (PLoS ONE, 2015)
In all, about 310,000 compounds went through this assay and about 14,000 (4.5%) showed an effect of 50% or more. Effects have a minus sign here. This is one part of a sample in which strong results are shown more often than they occur.

Biological target: human ether-à-go-go-related gene (hERG) potassium channel (human, UniProt Q12809)
Assay: primary screen, population patch clamp on CHO cells stably expressing hERG; higher = less effect of the substance
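Further: peak tail current of the secondary pulse compared with the same well before compound.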

human ether-à-go-go-related gene (hERG) potassium channel, sequence (Q12809 whole entry, looked up): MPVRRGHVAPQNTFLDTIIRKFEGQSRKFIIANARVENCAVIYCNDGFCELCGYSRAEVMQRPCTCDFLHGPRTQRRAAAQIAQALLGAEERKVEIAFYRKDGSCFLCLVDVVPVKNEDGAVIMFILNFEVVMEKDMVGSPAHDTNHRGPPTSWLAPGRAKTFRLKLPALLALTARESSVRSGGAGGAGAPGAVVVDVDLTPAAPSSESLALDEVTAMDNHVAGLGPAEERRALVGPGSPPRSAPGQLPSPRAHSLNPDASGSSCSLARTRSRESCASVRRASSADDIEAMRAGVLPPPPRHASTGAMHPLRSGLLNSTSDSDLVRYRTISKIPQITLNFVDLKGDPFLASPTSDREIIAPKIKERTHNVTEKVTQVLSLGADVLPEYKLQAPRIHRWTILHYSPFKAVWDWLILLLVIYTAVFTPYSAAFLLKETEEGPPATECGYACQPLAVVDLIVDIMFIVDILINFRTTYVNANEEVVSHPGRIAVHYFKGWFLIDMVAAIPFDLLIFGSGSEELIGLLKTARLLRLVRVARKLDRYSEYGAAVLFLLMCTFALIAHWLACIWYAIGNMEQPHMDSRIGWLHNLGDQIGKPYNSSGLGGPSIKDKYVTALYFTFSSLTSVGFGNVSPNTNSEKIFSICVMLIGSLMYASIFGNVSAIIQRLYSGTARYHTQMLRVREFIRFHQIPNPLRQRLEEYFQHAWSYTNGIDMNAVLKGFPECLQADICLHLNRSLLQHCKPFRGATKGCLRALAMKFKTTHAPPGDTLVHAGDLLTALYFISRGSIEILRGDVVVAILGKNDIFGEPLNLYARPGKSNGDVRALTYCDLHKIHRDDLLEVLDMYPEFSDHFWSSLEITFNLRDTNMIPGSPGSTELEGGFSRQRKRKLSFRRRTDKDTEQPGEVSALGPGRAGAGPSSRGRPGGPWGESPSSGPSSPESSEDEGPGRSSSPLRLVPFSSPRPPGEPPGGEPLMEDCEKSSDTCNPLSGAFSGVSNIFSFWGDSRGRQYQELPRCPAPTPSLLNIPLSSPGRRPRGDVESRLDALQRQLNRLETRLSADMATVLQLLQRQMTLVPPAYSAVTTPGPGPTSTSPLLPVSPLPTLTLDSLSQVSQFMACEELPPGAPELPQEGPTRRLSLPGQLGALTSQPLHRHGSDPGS

SMILES	hERG current change (%, negative = inhibition) at 10uM [%]
Cc1cccc(C(=O)Nc2nnc(Cc3c[nH]c4ccccc34)s2)c1	12.7
COc1ccccc1N1CCN(CC(=O)c2ccc(F)cc2)CC1.Cl	15.7
Clc1ccc(CN2CCC(Cc3ccccc3)CC2)cc1	-40.9
CCOc1ccccc1NC(=O)CSc1ccc2nnc(-c3cccnc3)n2n1	-61.9
O=C(Nc1ccc(N2CCN(C(=O)C3CC3)CC2)cc1)c1cccs1	2.17
CCC(=O)Nc1cc(-c2nnc(OC)c3ccccc23)ccc1N1CCOCC1	-5.46
c1ccc(CSc2nnc3ccc(-c4cccs4)nn23)nc1	3.64
CCCCCn1c(SCC(=O)OC)nc2c1c(=O)[nH]c(=O)n2C	-60.7
Cc1cc(Cl)ccc1OCc1cn2cccnc2n1	-17.5
COC(=O)C(C(C)C)N1CCc2c(C)nc3c(C#N)cnn3c21 (stereo not shown)	13.9
CCSc1ccccc1C(=O)N1CCN(c2ccc([N+](=O)[O-])cc2)CC1	-79.4
COCCn1nnnc1C(c1ccc(OC)c(OC)c1)N1CCN(c2nc3ccccc3s2)CC1 (stereo not shown)	-56.3
Cc1nn(CCOc2ccccc2)c(=O)n1-c1ccc(Cl)cc1	-3.66
Cc1ccccc1C(=O)N1CCC(C(=O)OCc2nc(N)nc(Nc3ccccc3)n2)CC1	-33.6
CC12CCC(C(=O)Nc3ccc(Br)cn3)(OC1=O)C2(C)C (stereo not shown)	7.13
Cc1ccc(C(C)C)c(OCCCn2ccnc2C)c1.O=C(O)C(=O)O	-63.8
CCCCC(=O)Nc1c(O)c2ccccc2[nH]c1=O	-0.31
O=C(NCc1ccco1)/C(=C\c1ccccc1)NC(=O)c1ccccc1	6.85
COc1ccc(Nc2cc(C(=O)NCCCN3CCN(C)CC3)c3ccccc3n2)cc1	2.72
COc1ccc(NC(=O)c2cncn2-c2ccccc2)cc1	13.7
COc1ccccc1NC(=O)CSc1nnc(CC(=O)Nc2ccccc2F)n1C	11.4
Cc1cc(Br)ccc1SCC(=O)OCC(=O)N1CCN(C(=O)c2ccco2)CC1	-66.8
CCn1c(=O)cc(OCC(=O)NCCCN2CCN(c3cccc(Cl)c3)CC2)c2ccccc21	-61.1
Cc1nn(-c2ccccc2)c2c1C1(C(=O)N(C(C)C)c3ccccc31)C(C#N)=C(N)O2 (stereo not shown)	-1.88

SMILES	hERG current change (%, negative = inhibition) at 10uM [%]
Nc1nc(SC2c3cccc4cccc(c34)C2NS(=O)(=O)c2ccccc2)n[nH]1 (stereo not shown)	5.88
O=C(NCCNc1ccc([N+](=O)[O-])cc1)c1ccco1	-23.7
CC(=O)c1cccc(CN2CCN(CC(C)C)C(CCO)C2)c1 (stereo not shown)	5.29
COc1ccc(CNC(=O)C2CCN(C(=O)[C@@H]3Cc4ccccc4CN3)CC2)cc1	-24.8
CCOC(=O)c1c(CSc2ccccc2)n(C)c2ccc(O)c(CN3CCN(C)CC3)c12	-22.6
O=C(CSc1ccc2nnc(-c3ccncc3)n2n1)Nc1ccc2c(c1)OCO2	7.8
COc1ccc(-c2csc(N(CCCN(C)C)C(=O)c3ccccc3C)n2)cc1.Cl	-75.1
CCOc1ccc(S(=O)(=O)N2CCCCC2)cc1NC(=O)CSCc1c(C)noc1C	-39.5
c1ccc(Nc2nc(N3CCOCC3)nc(N3CCOCC3)n2)cc1	-7.35
Cc1ccccc1NC(=O)CSc1nnc2ccc(-c3ccncc3)nn12	-69.5
Cc1ccc(SCC(=O)OCC(=O)NCc2cccs2)cc1	5.8
O=C(CC1C(=O)NCCN1Cc1c(F)cccc1Cl)NCCCn1cccn1 (stereo not shown)	10.8
COc1ccc(N2CCN(C(=O)CSc3ncnc4c3cnn4-c3ccccc3C)CC2)cc1	10.8
Cc1ccc(NCc2nnc(SCCN3CCCCC3)n2CC2CCCO2)c(C)c1 (stereo not shown)	-58.5
C=CCNC(=S)N1CCN(CCN=CC2=C(O)CC(c3ccco3)CC2=O)CC1 (stereo not shown)	-25.8
O=c1c(Cl)c(NCC2CCCO2)cnn1C12CC3CC(CC(C3)C1)C2 (stereo not shown)	-29.3
CN(C)Cc1c(O)ccc2c(=O)c(-c3ccc(Cl)cc3)coc12	-9.92
COc1ccc(Oc2nnnn2-c2ccccc2)cc1	-16.6
FC(F)(F)c1cccc(-c2nnc(-c3ccccc3)c(N3CCOCC3)n2)c1	-19.7
COc1ccccc1OCCNC(=O)/C=C/c1ccc([N+](=O)[O-])cc1	-49.2
Cc1cc(C[n+]2cc(Cl)ccc2N)c2ncccc2c1.[Br-]	-48.1
COc1ccc(OC)c(S(=O)(=O)N2CCN(C(=O)c3cc(C4CC4)nn3-c3ccccc3)CC2)c1	-11.1
COc1c(C)cc(C(=O)C2CCCN(Cc3cccc(C)n3)C2)cc1C (stereo not shown)	-48.7
COc1ccc(C2C(C#N)=C(N)OC3=C2C(=O)CC(C)(C)C3)cc1Cn1nc(C)c([N+](=O)[O-])c1C (stereo not shown)	-50.6

SMILES	hERG current change (%, negative = inhibition) at 10uM [%]
COc1cccc(NCc2nnc(SCC(=O)NC3CCS(=O)(=O)C3)n2C2CCCCC2)c1 (stereo not shown)	12.7
COc1ccccc1N1CCN(/N=C\C(Br)=C\c2ccccc2)CC1	10.2
OCCC1CN(Cc2cc3c(cc2Cl)OCO3)CCN1Cc1ccccc1 (stereo not shown)	-45.3
CCCn1c(=O)c(C(=O)NNS(=O)(=O)c2ccc(NC(=O)OC)cc2)c(O)c2ccccc21	9.85
CN1CCN(CCC(=O)Nc2cccc(F)c2)CC1	-1.22
Cc1ccc(OCc2nnc(SCC(=O)Nc3ccc4c(c3)OCCO4)n2Cc2ccco2)cc1	6.31
Cc1cc(N2CCOCC2)n2nc(C)c(-c3ccccc3)c2n1	9.17
CCN(CC)CCN(C(=O)C1=COCCO1)c1nc2ccc(C)cc2s1.Cl	-78.3
CC(=O)Nc1ccc(SC[C@H](Cc2ccccc2)N2CC[C@@H](C)CCC2=O)cc1	-8.11
Nc1ccc([N+](=O)[O-])cc1C(=O)NNC(=O)c1ccco1	25.9
COCCCNC(=O)c1ccc(Cn2c(=O)c3ccccc3n(CC(=O)NCc3ccco3)c2=O)cc1	6.71
CCOC(=O)c1c(C)[nH]c(C=O)c1Cc1cccc(Cl)c1	6.47
Cc1cc(=O)n2c3ccccc3n(C)c2n1	9.7
CCOc1cc(/C=N/NS(=O)(=O)c2ccc(OC)cc2)ccc1OCCN1CCOCC1	-53.8
O=C1NN(c2ccc(Br)cc2)C(=O)/C1=C\c1ccc(O)cc1O	30.2
CCCCn1nnc(NC(=O)c2ccc(-c3cccc([N+](=O)[O-])c3)o2)n1	-68.5
CN(C)c1ccc(/C=N/NC(=O)c2cccc(N3CCCC3=O)c2)cc1	12.7
CN1CCN(CC(=O)Nc2c(C#N)cnn2-c2ccccc2)CC1	12.1
CCC1CCc2sc(C(=O)NCC(c3ccccc3OC)N3CCCC3)cc2C1 (stereo not shown)	-63.6
CCN(CCNC(=O)C1CCCN(Cc2nc(-c3ccc(OC)cc3)oc2C)C1)c1ccccc1 (stereo not shown)	-28.1
C=CCc1cc(Cl)ccc1OCCOCCNC(C)(C)C.O=C(O)C(=O)O	-49.5
CC(=O)N(CN1C(=O)C2CC=CCC2C1=O)c1cccc(Cl)c1 (stereo not shown)	-5.31
CSc1nnc2c3ccccc3n(CCc3ccccc3)c2n1	-12.1
Cc1cccc(C(=O)N2CCN=C2SCc2ccc([N+](=O)[O-])cc2)c1	-51.9

SMILES	hERG current change (%, negative = inhibition) at 10uM [%]
COc1ccc(NC(=O)CN2CCN(CC(=O)Nc3ccc(F)cc3)CC2)c(OC)c1	-80.4
Cc1csc(CN(C)C(=O)CC2C(=O)NCCN2Cc2ccc(F)c(F)c2)n1 (stereo not shown)	6.02
COc1ccccc1C(CNC(=O)c1cccc(S(=O)(=O)Nc2ccc(C)cc2)c1)N1CCCC1 (stereo not shown)	-29.8
CCOC(=O)Cc1nc2cc(Cl)ccc2o1	10.7
COc1ccc(C(=O)NNc2cc(C)nc(NNC(=O)c3ccc(OC)cc3)n2)cc1	7.94
O=C(Nc1cccc(C(F)(F)F)c1)C(Sc1ncnc2ccccc12)c1ccccc1 (stereo not shown)	0.968
CC(=O)N1CCCc2ccccc21	15.5
CC(c1ccccc1)N1CC(C(=O)O)CC1=O (stereo not shown)	10.7
COc1ccccc1OCC(=O)Nc1ccc2c(c1)C(=O)N(CC1CCCO1)C2=O (stereo not shown)	-19.3
COCCn1c(SCC(=O)N2CCCCCC2)nc2c([nH]c3ccccc32)c1=O	-5.06
CC(O)CNCc1ccc(Cl)cc1Cl.Cl (stereo not shown)	12.3
CCNC(=S)N1CCN(Cc2ccccc2)CC1.O=C(O)C(=O)O	-59.9
COc1cccc(CNC(=O)COc2cccc(-n3cnnn3)c2)c1	-18.9
O=[N+]([O-])c1ccc(NC2CCN(Cc3ccccc3)CC2)c2ccncc12	6.01
CN(C)c1ccc(P(=O)(Nc2ccc([N+](=O)[O-])cc2)N2CCOCC2)c(NC(=O)c2cccs2)c1 (stereo not shown)	16.9
C=CCOC(=O)C1=C[C@H](c2ccc(C(F)(F)F)cc2)[C@@H](CCCO)[C@H](OCC)O1	-16.3
Cl.c1ccc(CN2CCN(CCN3CCn4c3nc3ccccc34)CC2)cc1	-75.8
Br.N=c1n(CC(=O)c2cccc([N+](=O)[O-])c2)c2ccccc2n1Cc1ccccc1	-17.9
Cc1csc(=O)n1CCC(=O)OCC(=O)c1c(N)n(CC(C)C)c(=O)n(C)c1=O	-26.2
COc1ccc(S(=O)(=O)N2CCCC(C(=O)N3CCN(C)CC3)C2)cc1Cl (stereo not shown)	-12.4
CC(C)NC(=O)CN(Cc1ccc2c(c1)OCO2)C(=O)CCC(=O)Nc1ccccn1	1.7
COc1ccc(/C=C(\NC(=O)c2ccc([N+](=O)[O-])cc2)C(=O)N2CCOCC2)cc1	-75
